HP1b chromo inh = inhibitors of HP1-beta chromodomain binding to methylated histone tails; AlphaScreen HP1-beta / biotin-H3K9me3 peptide binding; AID 540317; actives 0.56% (n = 390,000); Potency, µM (series often up to 114 µM), inactives show at the top dose activity change, negative = inhibition, most hits filed as inhibitors; further: nearly all actives have a fitted effect of over 70% in size
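HP1-beta protein (50 nM final) preincubated 30 min at room temperature with biotinylated H3(1-18)K9me3 peptide (50 nM) in PBS pH 7.4, 0.01% Tween-20, then compound added for 30 min. AlphaScreen streptavidin donor/nickel chelate acceptor beads (10 ug/mL final), 30 min dark, luminescence read.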
PLK1 PBD inh = blocks phosphopeptide binding to human PLK1 polo-box domain | Potency, µM, for inactives: max response, negative = inhibition, most hits filed as inhibitors | P53350 | Plk1 PBD binding of FITC phosphopeptide, fluorescence polarization | actives 2.8% (n = 360,000); further: series mostly up to about 57 µM; on the % scale 0 is the no-effect control and ±100 the full control effect; nearly all actives have a fitted effect of over 65% in size
G9a inh = G9a (human) methyltransferase inhibition | Q96KQ7 | G9a H3K9 monomethylation, AlphaScreen, 2 h | Potency, µM (highest dose often 102 µM), for inactives: top-dose activity, negative = inhibition, most hits filed as inhibitors | actives 8.8% (n = 350,000) | AID 504332; further: on the % scale 0 is the no-effect control and ±100 the full control effect; nearly all actives have a fitted effect of over 75% in size
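Methyltransferase reactions run at room temperature for 2 h (20 nM enzyme, 500 nM biotin-H3K9 peptide, 20 uM SAM) after a 15 min compound preincubation; product detected by AlphaScreen beads and anti-H3K9me1 antibody.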
JMJD2A Tudor inh = JMJD2A Tudor domain (human) inhibition; O75164; AlphaScreen JMJD2A-Tudor / H3K4me3 peptide binding; Potency, µM (doses to about 114 µM), inactives show at the top dose activity change, negative = inhibition, most hits filed as inhibitors; actives 4.4% (n = 390,000); AID 504339; further: on the % scale 0 is the no-effect control and ±100 the full control effect; nearly all actives have a fitted effect of over 50% in size
Target sequence (O75164 whole entry, looked up, the tested form may be a part): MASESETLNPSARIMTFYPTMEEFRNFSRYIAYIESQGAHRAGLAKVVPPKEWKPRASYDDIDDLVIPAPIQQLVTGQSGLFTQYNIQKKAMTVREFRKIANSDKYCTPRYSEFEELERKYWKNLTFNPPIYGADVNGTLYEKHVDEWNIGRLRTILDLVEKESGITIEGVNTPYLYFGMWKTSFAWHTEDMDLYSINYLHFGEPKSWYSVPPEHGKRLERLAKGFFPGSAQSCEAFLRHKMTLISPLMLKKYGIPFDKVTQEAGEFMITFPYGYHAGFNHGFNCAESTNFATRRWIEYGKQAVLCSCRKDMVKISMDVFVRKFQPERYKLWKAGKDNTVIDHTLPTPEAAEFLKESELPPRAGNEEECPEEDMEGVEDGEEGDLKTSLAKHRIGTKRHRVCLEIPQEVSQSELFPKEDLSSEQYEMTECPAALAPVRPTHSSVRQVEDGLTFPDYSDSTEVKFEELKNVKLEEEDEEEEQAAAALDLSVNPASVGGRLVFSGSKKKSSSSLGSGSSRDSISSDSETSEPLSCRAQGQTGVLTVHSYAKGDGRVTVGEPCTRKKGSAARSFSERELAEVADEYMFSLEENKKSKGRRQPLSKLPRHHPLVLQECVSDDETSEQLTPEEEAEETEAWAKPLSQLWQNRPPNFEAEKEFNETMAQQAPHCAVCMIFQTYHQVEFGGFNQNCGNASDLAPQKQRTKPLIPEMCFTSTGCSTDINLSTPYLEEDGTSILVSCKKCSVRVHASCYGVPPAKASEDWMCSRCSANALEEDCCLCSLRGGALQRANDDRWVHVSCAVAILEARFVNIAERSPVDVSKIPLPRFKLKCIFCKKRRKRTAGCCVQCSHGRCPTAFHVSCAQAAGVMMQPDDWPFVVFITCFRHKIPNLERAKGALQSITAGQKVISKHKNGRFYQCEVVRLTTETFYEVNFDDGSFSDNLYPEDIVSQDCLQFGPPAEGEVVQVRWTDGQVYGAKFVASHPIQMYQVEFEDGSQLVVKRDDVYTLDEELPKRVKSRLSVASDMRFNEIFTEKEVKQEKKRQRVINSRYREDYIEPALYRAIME
BAZ2B block = BAZ2B (human) inhibition. Q9UIF8. AID 504333. Potency, µM (top dose mostly 114 µM), for inactives: top-dose activity change, negative = inhibition, usual class: inhibitors. actives 4.4% (n = 360,000). AlphaScreen BAZ2B-H3K14Ac peptide displacement; further: on the % scale 0 is the no-effect control and ±100 the full control effect; nearly all actives have a fitted effect of over 60% in size
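Complex of BAZ2B and biotin-H3K14Ac (50 nM apiece) forms over 30 min at RT, then faces library compounds up to 110 uM for another 30 min; AlphaScreen beads added, 20 min dark incubation, luminescence read.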
Sfp inh = blocks B. subtilis Sfp PPTase activity. Q9F4F7. Biochemical Sfp PPTase activity, qHTS. Potency, µM, for the others: largest response in the series, negative = inhibition, usual class: inhibitors. actives 3.5% (n = 310,000). AID 1490;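 further: the enzyme is Sfp with the accession as filed and its product quenches rhodamine fluorescence; 0% = enzyme reaction without inhibitor and -100% = no enzyme wells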
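Compounds were incubated with enzyme (final 15 nM) for 15 min at room temperature before substrate addition started the reaction. Fluorescence at 525 nm excitation, 598 nm emission was recorded immediately and after 30 minutes.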
The depositor's hits bear a star; ? = inconclusive; / = no result shown; [ ] = remark or other dose. Rows were chosen to be rich in hits. Some 12% of all compounds tested hit in one or more screens of this group. The call rests on the fitted dose curve; in most records, active means well fitted curve in the direction sought with a large enough effect; inconclusive means small, poorly fitted or top-dose-only effect, or another doubt; inactive means no such curve, though single readings can be large; an effect the other way counts as inactive or inconclusive. Potency means the concentration at half of the fitted maximal effect.

SMILES	HP1b chromo inh	PLK1 PBD inh	G9a inh	JMJD2A Tudor inh	BAZ2B block	Sfp inh
O=C(c1cnc2n(c1=O)CCS2)N1CCc2ccccc21	29.9%	-19.0%	-4.0%[59 µM]	-15.5%	-4.8%	0.9%
N#Cc1c(-c2ccc(Cl)cc2)cc(-c2cccs2)nc1SCC(=O)O	-17.6%	16.8µM*	8.91µM*	28.2µM*	22.4µM*	39.8µM*
CSc1ccccc1NC(=O)c1cc(-c2cccnc2)nc2ccc(Br)cc12	6.7%	-8.1%	-2.7%[12.7 µM]	?	?	44.7µM*
Cc1ccc2nc(N3CCN(C(=O)c4cccs4)CC3)c(C#N)cc2c1	101.9%	-3.1%	48.7%	44.0%	40.7%	-9.0%
C/C(=N\NC(=O)c1ccncc1)c1ccc(N2CCOCC2)cc1	-0.9%	-23.6%	28.4%[12.7 µM]	-3.1%	2.6%	/
COc1ccc2c(c1)CCc1c(C(=O)Nc3ccn(Cc4ccc(C)cc4)n3)noc1-2	6.8%	-10.1%	16.9%[2.33 µM]	?	-32.8%	-10.3%
NC1=CC(=O)c2cccc3cccc1c23	/	/	?	/	?	3.55µM*
CCN1C/C(=C/c2ccc(N3CCOCC3)cc2)C(=O)/C(=C/c2ccc(N3CCOCC3)cc2)C1	-8.2%	-16.0%	39.8µM*	-29.7%	?	?
Oc1ccccc1/C=N/n1c(-c2ccccc2)n[nH]c1=S	-17.3%	-21.6%	1.58µM*	25.1µM*	?	?
COCCN(C)Cc1cn(-c2ccc(F)cc2F)nc1-c1ccccc1C	27.5%	-13.1%	/	-2.3%[11.4 µM]	18.5%	89.1µM*
O=C1C2C3c4ccccc4C(c4ccccc43)C2C(=O)N1Cc1ccco1 (stereo unspecified)	44.1%	-1.1%	?	-18.9%	0.5%	44.7µM*
Fc1ccc(N2CCN(c3ncnc4onc(-c5ccc(Cl)cc5)c34)CC2)cc1	32.9%	/	4.3%[59 µM]	-17.5%	-17.3%	/
COc1ccc(N=Cc2cc(Cc3ccccc3Cl)cc([N+](=O)[O-])c2O)cc1OC	-14.3%	?	39.8µM*	?	?	8.0%
Fc1ccc(N2CCN(Cc3c[nH]c4ccccc34)CC2)cc1	/	/	-9.6%[59 µM]	/	?	-2.1%
NC(=O)[C@@H]1CCCNc2c(I)cc([N+](=O)[O-])cc2C(=O)N[C@@H](Cc2ccccc2)C(=O)N[C@@H](Cc2cnc[nH]2)C(=O)N1	7.5%	2.3%	8.91µM*	?	50.1µM*	-5.4%
CC12CCC(C(=O)N(CSC(=S)N/N=C\c3ccccc3Cl)C1=O)C2(C)C (stereo unspecified)	5.1%	-21.6%	3.8%[59 µM]	?	-35.5%	-3.9%
CN(C)S(=O)(=O)c1ccc(NC=O)cc1	0.4%	-2.5%	-3.5%	-1.0%	-1.8%	12.8%
CCc1nn2c(=O)cc(-c3ccncc3)nc2s1	/	/	/	-9.5%	/	/
Cc1ccc(-c2nc(CN(C)C)cc(CN(C)C)c2O)cc1	26.7%	-12.1%	50.1µM*	?	?	-1.4%
CC(C)c1nnc(NC(=O)C2CCN(C(=O)C(C)(C)C)CC2)s1	-2.4%	/	/	0.0%	/	/
COc1ccc(OCC(O)CNCCOc2ccccc2OC)c(C(C)(C)C)c1 (stereo unspecified)	-0.9%	?	?	22.4µM*	50.1µM*	?
CC(=O)NN(O)C1N(C)C(=O)N(Cc2ccccc2)C1(C)C (stereo unspecified)	13.9%	3.2%	/	2.4%	/	/
CC1=CS(=O)(=O)CC1Sc1nc2ccccc2[nH]1 (stereo unspecified)	23.9%	-8.1%	79.4µM*	-34.5%	-6.2%	-6.0%
O=C(NCc1ccccc1Cl)c1cnc(N2CCCCC2)c2ccccc12	32.2%[57 µM]	/	39.0%[59 µM]	18.4%	20.2%	/
CCN(CC)CCN(C(=O)CCS(=O)(=O)c1ccccc1)c1nc2cc3c(cc2s1)OCO3	45.5%	-14.8%	44.7µM*	-23.4%	-14.3%	-12.4%
SMILES	HP1b chromo inh	PLK1 PBD inh	G9a inh	JMJD2A Tudor inh	BAZ2B block	Sfp inh
C1CCC2(CC1)C1=C(CCCC1)Nc1nnnn12	54.8%	-3.9%	?	6.3%	/	6.9%
Nc1ccc(N=Nc2ccccc2)c2ccccc12	-9.5%	-3.4%	10µM*	35.5µM*	11.2µM*	-15.4%
COc1cccc(CCNC(=O)c2cnc3sc(N4CCCC4)nn3c2=O)c1	19.0%	/	6.1%[59 µM]	-9.8%	-1.6%	/
CCC(Sc1nc2cc3c(cc2c(=O)n1CCCCCC(=O)NCc1ccc2c(c1)OCO2)OCO3)C(=O)NCCCOC (stereo unspecified)	47.2%	/	7.5%[59 µM]	-18.7%	4.4%	/
CSc1ccc(CNC(=O)CCc2c(C)nn(-c3ccc(N4CCCC4)nn3)c2C)cc1	-12.4%	/	6.0%[59 µM]	-26.7%	56.2µM*	/
O=C(Nc1ccc(Cl)cc1C(=O)NCC1CCCO1)c1ccc(Cl)cc1Cl (stereo unspecified)	34.2%	0.1%	-5.8%	-7.1%	4.0%	11.5%
O=C(NC(=S)Nc1cccc2cnccc12)c1ccccc1	39.4%	-1.1%	39.8µM*	-9.2%	0.1%	44.7µM*
CC1CN(C(=S)NC(=O)c2ccccc2)CC(C)O1 (stereo unspecified)	24.4%	-6.0%	70.8µM*	-25.0%	-38.1%	-24.6%
Nc1c(Cl)ncnc1N/N=C/c1ccccn1	-18.7%	-11.5%	?	28.2µM*	5.62µM*	-6.5%
O=C(NCC1CCCN(Cc2cccc(C(F)(F)F)c2)C1)c1ccc(F)cc1 (stereo unspecified)	13.9%	-7.5%	10.2%[12.7 µM]	-22.7%	-2.0%	-6.5%
N#CCCn1cc(/C=C2\NC(=S)N(c3ccccc3)C2=O)c(-c2ccc(-c3ccccc3)cc2)n1	18.2%	-14.4%	14.2%[59 µM]	-25.1%	-18.0%	24.5%
Cc1ccc(S(=O)(=O)N/N=C\c2cc([N+](=O)[O-])ccc2Cl)cc1	4.6%	-23.6%	2.82µM*	-24.6%	-35.8%	25.1%
CC(Oc1ccccc1)C(=O)N1CCN=C1SCc1ccccc1F (stereo unspecified)	63.7%	2.0%	/	45.2%	15.9%	2.1%
Cc1ccc(Cl)cc1N1CCN(C(=O)CN(c2ccccc2)S(=O)(=O)N(C)C)CC1	5.6%	-21.1%	-9.5%	-12.0%[11.4 µM]	44.7µM*	-16.8%
COc1cccc(Nc2sc(C(=O)c3ccc(Cl)cc3)c(N)c2C(=O)NCCc2ccc(OC)c(OC)c2)c1	-15.9%	/	10µM*	?	?	/
O=C(/C=C/c1ccc(Br)o1)NC(c1ccccc1)c1ccccc1	?	?	17.8µM*	?	-37.0%	20µM*
CCC(C)C(NC(N)=O)C(=O)Nc1ccc(C)c(Cl)c1 (stereo unspecified)	40.0%	-8.5%	8.91µM*	-10.0%	-11.3%	-14.1%
Cc1ccccc1NCC(=O)N=Nc1c(O)[nH]c2ccc([N+](=O)[O-])cc12	43.0%	-15.7%	?	-20.5%	-6.4%	6.2%
CC1CCC(NC(=O)CC(NC(N)=O)c2ccccc2Cl)CC1 (stereo unspecified)	19.3%	-0.8%	16.9%	0.3%	-2.9%	5.8%
